Measurements reported in publication PMC8159961, “Exploring protein hotspots by optimized fragment pharmacophores” (Nature Communications, 2021).
Values without a mark were called inactive. How the calls were made is not given here.

Target: 5-HT1A receptor (human, UniProt P08908)
Experiment: primary screen, binary call; higher = more effect of the substance
Set-up: hit call from the mean of at least two separate experiments
Conditions: 10 µM
Experimental: GPCR radioligand binding assays were performed in HEK293 cells with stable expression of human 5-HT1A, 5-HT6, and 5-HT7b receptors (prepared with the use of Lipofectamine 2000). Non-specific binding was defined with 10 µM of 5-HT in 5-HT1AR and 5-HT7R binding experiments, whereas 10 µM of mianserin was used in 5-HT6R assays, respectively. Each compound was tested at 10 µM concentration. Results were expressed as means of at least two separate experiments.

Sequence of 5-HT1A receptor (P08908 whole entry, looked up): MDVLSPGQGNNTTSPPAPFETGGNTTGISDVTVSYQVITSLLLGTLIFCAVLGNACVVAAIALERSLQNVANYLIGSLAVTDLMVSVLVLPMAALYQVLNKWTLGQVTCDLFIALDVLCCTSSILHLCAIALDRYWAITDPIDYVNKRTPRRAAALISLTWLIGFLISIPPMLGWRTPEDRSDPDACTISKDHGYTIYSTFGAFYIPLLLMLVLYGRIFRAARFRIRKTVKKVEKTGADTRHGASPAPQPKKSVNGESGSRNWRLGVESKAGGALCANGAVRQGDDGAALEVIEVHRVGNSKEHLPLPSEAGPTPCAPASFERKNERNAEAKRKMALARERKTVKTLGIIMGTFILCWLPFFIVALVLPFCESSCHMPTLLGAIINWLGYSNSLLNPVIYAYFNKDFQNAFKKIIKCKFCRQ

Question: Which 5-HT1 does the source give for `Nc1ccc(-c2ccccc2)cc1C(=O)O` here?
Answer: 0

Question: How did the 5-HT1 turn out when `O=C(O)c1cccc(Nc2ncccn2)c1` was run?
Answer: 0

Question: `O=C(O)CC1CCC(=O)N1` (stereo not shown) was tested. Which 5-HT1 did it give?
Answer: 0

Question: Which 5-HT1 does the source give for `CC1(C)OC(=O)c2cc(Br)c(O)cc2O1` here?
Answer: 0

Question: How did the 5-HT1 turn out when `O=C(Nc1ccccc1)C1CC1` was run?
Answer: 0

Question: How did the 5-HT1 turn out when `Cc1cc(-c2ccccc2)n[nH]1` was run?
Answer: 0

Question: Which 5-HT1 does the source give for `O=C(CN1CCCC1)c1ccccc1Cl` here?
Answer: 1 (active)

Question: Which 5-HT1 does the source give for `Cc1nc(-c2ccccc2)cs1` here?
Answer: 0

Question: For `O=C1NC(=O)C2(CCc3ccccc32)N1` (stereo not shown), which 5-HT1 is on record?
Answer: 0

Question: For `CN1CC(=O)NC1=O`, which 5-HT1 is on record?
Answer: 0

Question: With `N#CC1CCS(=O)(=O)C1` (stereo not shown) as the molecule, how does the 5-HT1 read?
Answer: 0

Question: With `O=C(c1ccccc1)N1CCC(CO)CC1` as the molecule, how does the 5-HT1 read?
Answer: 0

Question: How did the 5-HT1 turn out when `Cc1ccc(-c2ccc(O)cc2)cc1` was run?
Answer: 0

Question: For `O=C(c1ccccc1F)N1CCNCC1`, which 5-HT1 is on record?
Answer: 0

Question: Which 5-HT1 does the source give for `O=C1NC(=O)/C(=C\c2cccs2)N1` here?
Answer: 0

Question: How did the 5-HT1 turn out when `COc1ccccc1CC1CCNCC1.Cl` was run?
Answer: 1 (active)

Question: How did the 5-HT1 turn out when `Brc1ccc(-c2ccon2)cc1` was run?
Answer: 0

Question: Which 5-HT1 does the source give for `COc1ccccc1C1CCNCC1` here?
Answer: 1 (active)

Question: Which 5-HT1 does the source give for `Oc1cnc(-c2ccccc2)nc1` here?
Answer: 0

Question: How did the 5-HT1 turn out when `COc1ccc(CN2CCNCC2)cc1F` was run?
Answer: 0

Question: Which 5-HT1 does the source give for `O=C1NC2(CCCC2)Nc2ccccc21` here?
Answer: 0

Question: For `Cc1cnc(C(F)(F)F)cn1`, which 5-HT1 is on record?
Answer: 0

Question: `O=c1ccc2c([nH]1)CCCC2` was tested. Which 5-HT1 did it give?
Answer: 0

Question: How did the 5-HT1 turn out when `O=C(O)C1CCN(c2ncccn2)CC1` was run?
Answer: 0

Question: For `O=C1CC(CSc2ccc(Cl)cc2)=NN1`, which 5-HT1 is on record?
Answer: 0

Question: With `CCCN1C(=O)CC(=O)NC1=S` as the molecule, how does the 5-HT1 read?
Answer: 0

Question: `C1=C[C@H]2O[C@@H]1c1ccccc12` was tested. Which 5-HT1 did it give?
Answer: 0

Question: `FC1(F)CNCC(F)(F)O1` was tested. Which 5-HT1 did it give?
Answer: 0

Question: Which 5-HT1 does the source give for `CCc1ccc(NC2=NCCCS2)cc1` here?
Answer: 0

Question: `c1cnc2c(c1)NCCC2` was tested. Which 5-HT1 did it give?
Answer: 0

Question: For `O=C(O)c1ccc(CN2CCOCC2)cc1`, which 5-HT1 is on record?
Answer: 0

Question: For `Nc1nnc(-c2cccs2)[nH]1`, which 5-HT1 is on record?
Answer: 0

Question: Which 5-HT1 does the source give for `CC(=O)c1sc(-c2ccc(O)cc2)nc1C` here?
Answer: 0

Question: For `O=C(NC1CC1)c1ccccc1O`, which 5-HT1 is on record?
Answer: 0

Question: For `Nc1ccc(SC(F)F)cc1`, which 5-HT1 is on record?
Answer: 0

Question: How did the 5-HT1 turn out when `O=C(O)C1CCCN(C(=O)N2CCCC2)C1` (stereo not shown) was run?
Answer: 0

Question: How did the 5-HT1 turn out when `CS(=O)(=O)c1ccc(N2CCNCC2)cc1` was run?
Answer: 0

Question: How did the 5-HT1 turn out when `Cn1c(N)nc2ccccc21` was run?
Answer: 0

Question: How did the 5-HT1 turn out when `NC(c1ccccc1)c1ccccc1` was run?
Answer: 0

Question: For `COc1ccccc1N1CCNCC1`, which 5-HT1 is on record?
Answer: 1 (active)
